Measurements from PubChem BioAssay (NCATS).
Records with an inconclusive call do not appear. A number with no mark means an inactive call. Active and inactive are the calls of the source. Unless noted, calls follow the shape of the dose curve; as a rule, active = well fitted inhibition curve with a large enough effect; inconclusive = small, poorly fitted or top-dose-only effect; inactive = flat fitted curve, though single readings scatter.

experiment: S16 Schwann cell PMP22 intronic element beta-lactamase assay (AID 624044; calls by dose curve; also: nearly all actives have a fitted effect of over 15% in size;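 as to ratio activity, negative = inhibition: 0% = DMSO and -100% = potassium clavulanate positive control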); settings: S16 rat Schwann cells, PMP22 element beta-lactamase FRET, 24 h; series mostly up to 17.1 µM; ratio activity, negative = inhibition: at the top concentration
Method in brief: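 Rat S16 Schwann cells with beta-Lac driven by a PMP22 intronic element, compound-treated 24 h at 37 °C. LiveBLAzer FRET B/G read: 460 nm normalized to potassium clavulanate vs DMSO; 535 nm FRET as viability; concentration-effect curves classified.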
Potency is read from the fitted curve at half-maximal effect.

SMILES | ratio activity, negative = inhibition | Potency
CC1(C)S[C@H]2C(NC(=O)[C@@H](N)c3ccc(O)cc3)C(=O)N2[C@@H]1C(=O)O (stereo partly specified) | 3.01% [at 38.3 µM] | 
CN(C)CCc1c[nH]c2ccc(CC3COC(=O)N3)cc12 (stereo unspecified) | -2.36% [at 38.3 µM] | 
C[C@@]12CCC(=O)C=C1C=CC1C2CC[C@]2(C)C1CC[C@@]21CCC(=O)O1 (stereo partly specified) | 1.14% [at 38.3 µM] | 
NC(CCC(=O)N[C@@H](CS)C(=O)NCC(=O)O)C(=O)O (stereo partly specified) | -7.25% [at 38.3 µM] | 
CC(C)Oc1ccc2c(=O)cc(-c3ccccc3)oc2c1 | -16.7% [at 38.3 µM] | 
CC(=O)O[C@@]1(C(C)=O)CCC2C3CC(C)C4=CC(=O)CC[C@@]4(C)C3CC[C@]21C (stereo partly specified) | 6.91% [at 38.3 µM] | 
CC(=O)OCC(=O)[C@@]12OC3(CCCC3)OC1CC1C3CCC4=CC(=O)C=C[C@@]4(C)[C@]3(F)C(O)C[C@]12C (stereo partly specified) | -21.1% [at 38.3 µM] | 
CCC1OC(=O)CC(O)C(C)[C@@H](O[C@@H]2OC(C)[C@H](O[C@@H]3C[C@@](C)(O)C(O)C(C)O3)C(N(C)C)C2O)[C@H](CC=O)CC(C)C(=O)/C=C/C(C)=C/[C@@H]1COC1OC(C)C(O)C(OC)[C@@H]1OC (stereo partly specified) | -2.24% [at 38.3 µM] | 
C=Cc1c(C)/c2[n-]/c1=C\c1[n-]c(c(CC)c1C)/C=c1\[n-]c3c(c1C)C(=O)C(C(=O)[O-])C=3c1[n-]c(c(C)c1CCC(=O)[O-])\C=2.[Cu].[Na+].[Na+] (stereo unspecified) | -0.471% [at 38.3 µM] | 
CCC(=O)O[C@@]1(C(=O)CCl)C(C)CC2C3CCC4=CC(=O)C=C[C@@]4(C)[C@]3(F)C(O)C[C@]21C (stereo partly specified) | -9.74% [at 38.3 µM] | 
CC(=O)[C@]1(O)CCC2C3C=C(Cl)C4=CC(=O)C5CC5[C@@]4(C)C3CC[C@]21C (stereo partly specified) | 6.9% [at 38.3 µM] | 
CO[C@]12C(COC(N)=O)C3=C(C(=O)C(C)=C(N)C3=O)N1CC1NC12 (stereo partly specified) |  | 8.91 µM (active)
CCC1OC(=O)C(C)[C@@H](O[C@H]2C[C@@](C)(OC)C(O)C(C)O2)C(C)[C@@H](O[C@@H]2OC(C)CC(N(C)C)C2O)[C@@](C)(O)CC(C)C(=O)[C@@H](C)C(O)[C@]1(C)O (stereo partly specified) | 0.826% [at 38.3 µM] | 
CC1C2CCC3C4CC=C5CC(N(C)C)CC[C@@]5(C)C4CC[C@@]32CN1C (stereo partly specified) | -0.38% [at 38.3 µM] | 
COC1CC(O[C@H]2/C(C)=C/CC3CC(C[C@]4(CCC(C)C(C5CCCCC5)O4)O3)OC(=O)[C@H]3C=C(C)/C(=N/O)C4OC/C(=C\C=C\[C@@H]2C)[C@@]43O)OC(C)C1O (stereo partly specified) | 0.708% [at 38.3 µM] | 
CCC(C)C(=O)OC1CC(O)C=C2C=CC(C)C(CCC(O)CC(O)CC(=O)O)C21 (stereo unspecified) | -2.07% [at 38.3 µM] | 
OCC1OC(n2cnc3c(=S)nc[nH]c32)C(O)C1O (stereo unspecified) | -18.6% [at 38.3 µM] | 

experiment: qHTS profiling for inhibitors of Plasmodium falciparum proliferation (AID 504749); also: nearly all actives have a fitted effect of over 60% in size;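 as to activity, negative = inhibition: 0% = DMSO vehicle and full inhibition = artemisinin control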; settings: P. falciparum in erythrocytes, SYBR Green DNA, 72 h; at 28.7 µM (top of the series); parasite line A
Method in brief: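 P. falciparum-infected erythrocytes (0.3% parasitemia, 2.5% hematocrit final) were exposed to compounds for 72 h at 37 C in 5% CO2, then lysed with SYBR Green buffer overnight at room temperature; parasite DNA fluorescence was normalized to artemisinin and DMSO controls.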

SMILES | activity, negative = inhibition [%]
CC1(C)S[C@H]2C(NC(=O)[C@@H](N)c3ccc(O)cc3)C(=O)N2[C@@H]1C(=O)O (stereo partly specified) | -0.804
CN(C)CCc1c[nH]c2ccc(CC3COC(=O)N3)cc12 (stereo unspecified) | -2.15
CC(C)Oc1ccc2c(=O)cc(-c3ccccc3)oc2c1 | -21.9
N[C@@H]1C(O)OC(CO)C(O)C1O (stereo partly specified) | 3.86
C=Cc1c(C)/c2[n-]/c1=C\c1[n-]c(c(CC)c1C)/C=c1\[n-]c3c(c1C)C(=O)C(C(=O)[O-])C=3c1[n-]c(c(C)c1CCC(=O)[O-])\C=2.[Cu].[Na+].[Na+] (stereo unspecified) | -17.5
CC(=O)[C@]1(O)CCC2C3C=C(Cl)C4=CC(=O)C5CC5[C@@]4(C)C3CC[C@]21C (stereo partly specified) | 6.27
C[C@@]12C=CC(=O)C=C1CCC1C3CC(O)[C@@](O)(C(=O)CO)[C@]3(C)CC(O)[C@]12F (stereo partly specified) | 5.41
CC1C2CCC3C4CC=C5CC(N(C)C)CC[C@@]5(C)C4CC[C@@]32CN1C (stereo partly specified) | 2.63
CCC(C)C(=O)OC1CC(O)C=C2C=CC(C)C(CCC(O)CC(O)CC(=O)O)C21 (stereo unspecified) | -1.64
OCC1OC(n2cnc3c(=S)nc[nH]c32)C(O)C1O (stereo unspecified) | -27.9

same assay, conditions: P. falciparum in erythrocytes, SYBR Green DNA, 72 h; at 28.7 µM (top of the series); parasite line B

SMILES | activity, negative = inhibition [%]
CN(C)CCc1c[nH]c2ccc(CC3COC(=O)N3)cc12 (stereo unspecified) | 12.7
C[C@@]12CCC(=O)C=C1C=CC1C2CC[C@]2(C)C1CC[C@@]21CCC(=O)O1 (stereo partly specified) | -24.2
CCCCCCCCCc1ccc(OCCOCCOCCOCCOCCOCCOCCOCCOCCO)cc1 | -22.2
CC(=O)[C@]1(O)CCC2C3C=C(Cl)C4=CC(=O)C5CC5[C@@]4(C)C3CC[C@]21C (stereo partly specified) | 5.21
CC1C2CCC3C4CC=C5CC(N(C)C)CC[C@@]5(C)C4CC[C@@]32CN1C (stereo partly specified) | 0.451
CCC(C)C(=O)OC1CC(O)C=C2C=CC(C)C(CCC(O)CC(O)CC(=O)O)C21 (stereo unspecified) | -21.8

same assay, conditions: P. falciparum in erythrocytes, SYBR Green DNA, 72 h; parasite line B

SMILES | Potency
CC(=O)O[C@@]1(C(C)=O)CCC2C3CC(C)C4=CC(=O)CC[C@@]4(C)C3CC[C@]21C (stereo partly specified) | 12.6 µM (active)
CO[C@]12C(COC(N)=O)C3=C(C(=O)C(C)=C(N)C3=O)N1CC1NC12 (stereo partly specified) | 1.26 µM (active)
CCC1OC(=O)C(C)[C@@H](O[C@H]2C[C@@](C)(OC)C(O)C(C)O2)C(C)[C@@H](O[C@@H]2OC(C)CC(N(C)C)C2O)[C@@](C)(O)CC(C)C(=O)[C@@H](C)C(O)[C@]1(C)O (stereo partly specified) | 11.2 µM (active)
